Reference: PubChem BioAssay (NCI)
The panel holds about 83,000 compounds, 20% with a hit somewhere; the sample as a whole holds those more often.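 96-well plates, one dose, 48 hours. Percent growth reported; active if below 10.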 Active and inactive are the calls of the source.

Experiments:
Test in all cases: NCI-60 one-dose screen, 48 h (100 = growth as untreated, 0 = no growth, -100 = all killed)
Conditions in all cases: 10 µM unless noted
[1] = test system: DU-145 prostate
[2] = test system: K-562 leukemia
[3] = test system: MALME-3M melanoma
[4] = test system: MDA-MB-231 breast
[5] = test system: RXF 393 renal
[6] = test system: SF-268 CNS
[7] = test system: SF-295 CNS
[8] = test system: SF-539 CNS
[9] = test system: UACC-257 melanoma
[10] = test system: M14 melanoma
[11] = test system: HCT-15 colon
[12] = test system: HT29 colon
[13] = test system: SNB-75 CNS
[14] = test system: SNB-19 CNS
[15] = test system: U251 CNS
[16] = test system: PC-3 prostate
[17] = test system: SK-MEL-5 melanoma
[18] = test system: UACC-62 melanoma
[19] = test system: LOX IMVI melanoma
[20] = test system: SK-MEL-28 melanoma

Measured: growth

C=CC(=O)Nc1ccc(Nc2nccc(-c3ccc(N4CCCC4)c(C#N)c3)n2)cc1
inactive: [1] 36.8% | [2] 16.6% | [4] 60.9% | [6] 43.9% | [8] 51.1% | [9] 39.4% | [13] 15.4% | [14] 41.5% | [16] 23.6% | [17] 15.4% | [18] 52.9% | [19] 69.4%
active: [3] -41.8% | [5] -54.5% | [7] -36.9% | [10] 3.42% | [11] -36.7% | [12] 2.55% | [15] 5.57% | [20] -46.1%

COc1ccc2c(c1)/C(=N/c1n[nH]c(=S)s1)C(=O)N2
inactive: [1] 107% | [2] 82.9% | [3] 104% | [4] 87.8% | [5] 113% | [6] 98.8% | [7] 106% | [8] 87.4% | [9] 96.5% | [10] 103% | [11] 104% | [12] 105% | [13] 75.4% | [14] 99.1% | [15] 93.8% | [17] 91.2% | [18] 94.8% | [19] 95.8% | [20] 107%

COc1ccc(C(=O)c2cc3c(N)c(C(=O)Nc4ccccc4)sc3nc2C)cc1
active: [2] 8.08% | [5] -2.82% | [8] -5.08%
inactive: [1] 17.7% | [3] 62.7% | [4] 23.3% | [6] 51.4% | [7] 26.9% | [9] 70.7% | [10] 13.1% | [11] 18.7% | [12] 14.9% | [13] 28.2% | [14] 25.2% | [15] 17.8% | [16] 24.3% | [17] 17.2% | [18] 30.5% | [19] 53.6% | [20] 59.8%

N#Cc1nc(-c2ccccc2)oc1S(=O)(=O)N1CCN(c2ccc(F)cc2)CC1
inactive: [1] 98.8% | [3] 51.8% | [4] 83.8% | [5] 89.8% | [6] 88.8% | [7] 105% | [8] 101% | [9] 86.8% | [10] 53.5% | [11] 25.5% | [12] 46% | [13] 96.9% | [14] 87.6% | [15] 82.1% | [16] 67.5% | [17] 86.1% | [18] 75.6% | [19] 15.2% | [20] 94.7%
active: [2] 3.68%

NC1=Nc2cc(OCCCCN3Cc4ccccc4C3)c(OCC3CC3)cc2C12CCCC2
active: [2] 2.5% | [3] -88.5% | [8] -8.18% | [9] -83.2% | [10] -89.7% | [11] 3.13% | [12] 2.03% | [17] -91.5% | [19] -80.7% | [20] -81.4%
inactive: [1] 65% | [4] 19.3% | [5] 30.2% | [6] 56.1% | [7] 61.7% | [13] 71.5% | [14] 76.9% | [15] 24.2% | [18] 50.5%

CCOC(=O)c1nn(CC(O)c2ccccc2)c(NC(=O)Nc2cccc(F)c2)c1C (configuration not stated)
inactive: [1] 94.4% | [2] 92.4% | [3] 100% | [4] 90% | [5] 107% | [6] 95.4% | [7] 92.2% | [8] 102% | [9] 86.8% | [10] 103% | [11] 98% | [12] 101% | [13] 108% | [14] 97.3% | [15] 92% | [17] 96.7% | [18] 80.8% | [19] 98.4% | [20] 113%

COc1ccc(/C=C/c2ccc3ccccc3n2)c(OC)c1
inactive: [1] 91.2% | [2] 19.8% | [3] 50% | [4] 58.9% | [5] 90.7% | [6] 98.7% | [7] 60.2% | [8] 83.3% | [9] 84.8% | [10] 45.3% | [11] 56% | [12] 55.6% | [13] 78% | [14] 83.2% | [15] 83.1% | [17] 78.3% | [18] 65.8% | [19] 59.6%

CCO/C=N/C1=C(C#N)C(c2ccc(F)cc2)c2sc3c(F)cccc3c2O1 (configuration not stated)
inactive: [1] 62.4% | [2] 23.5% | [3] 57.6% | [4] 51% | [5] 33.3% | [6] 50.3% | [7] 22% | [8] 28.9% | [9] 60.2% | [10] 29.8% | [11] 26% | [12] 56.8% | [13] 13.4% | [14] 33.2% | [15] 26.6% | [17] 35.5% | [18] 15.2% | [19] 36% | [20] 60.4%

CCCCCCCCCCCCCOC(=O)c1c(C)[nH]c(/C=C2\N=C(c3ccc[nH]3)C=C2OC)c1C
active: [2] 5.53% | [10] 1.88% | [11] 4.86% | [12] 8.1% | [17] -89.1% | [18] -19.1% | [19] -56.4%
inactive: [1] 29.3% | [3] 41.8% | [4] 19.6% | [5] 27.7% | [6] 34.2% | [7] 49.9% | [8] 10.8% | [9] 38.7% | [13] 21.2% | [14] 48.1% | [15] 23.9% | [20] 30.2%

CCOC(=O)c1c(C)nc2ccccc2c1/C=C/c1cccs1
inactive: [1] 95.5% | [2] 50.3% | [3] 112% | [4] 82.7% | [5] 93.8% | [6] 89.4% | [7] 65.6% | [8] 93.2% | [9] 91.8% | [10] 93.4% | [11] 58.6% | [12] 76.3% | [13] 80.1% | [14] 83.5% | [15] 81.2% | [16] 60.4% | [17] 21% | [18] 50.7% | [19] 73.1% | [20] 106%

Cc1n[nH]c2ccc(Br)cc2c1=O
inactive: [1] 104% | [2] 91.4% | [3] 97.4% | [4] 121% | [5] 103% | [6] 107% | [7] 87% | [8] 98.1% | [9] 108% | [10] 103% | [11] 100% | [12] 98.3% | [13] 102% | [14] 109% | [15] 100% | [17] 97.4% | [18] 112% | [19] 101% | [20] 113%

O=C(O)/C=C/C(=O)Nc1cccc(Cn2nnc3cc(Cl)c(Cl)cc32)c1
inactive: [1] 119% | [2] 91.3% | [3] 97.5% | [4] 106% | [5] 93.2% | [6] 98.5% | [7] 97% | [8] 101% | [9] 97.1% | [10] 102% | [11] 95.3% | [12] 110% | [13] 86.4% | [14] 100% | [15] 103% | [17] 99.1% | [18] 97.6% | [19] 97.3% | [20] 106%

COc1ccc2cc(-c3ccnc4c(N=Nc5ccc(Cl)cc5)c(N)nn34)ccc2c1
inactive: [1] 105% | [2] 86.5% | [3] 97.8% | [4] 101% | [5] 115% | [6] 101% | [7] 102% | [8] 103% | [9] 84.2% | [10] 92.8% | [11] 112% | [12] 103% | [13] 79.4% | [14] 92.4% | [15] 93.4% | [16] 89% | [17] 97.5% | [18] 91.8% | [19] 102% | [20] 99.2%

COc1ccccc1C(=O)Nc1cccc(NC(=O)c2ccoc2C)c1
active: [2] 8.76% | [12] 6.04%
inactive: [1] 53.3% | [3] 60.4% | [4] 59.4% | [5] 50.1% | [6] 48.2% | [7] 29.8% | [8] 27.2% | [9] 33.3% | [10] 13.1% | [11] 28.7% | [13] 19.3% | [14] 30.4% | [15] 21.9% | [17] 20.5% | [18] 29.7% | [19] 37.3%

Cc1ccnc(Nc2ccc([N+](=O)[O-])c(NCCN3CCOCC3)n2)c1
inactive: [1] 10.1% | [3] 89.3% | [4] 42.4% | [5] 70.4% | [6] 31.9% | [7] 35.8% | [9] 86.2% | [10] 24.1% | [12] 10.9% | [13] 56.8% | [14] 58.3% | [15] 23.2% | [18] 37.3% | [19] 22.8% | [20] 72%
active: [2] 6.76% | [8] 6.71% | [11] 8.47% | [17] -3.36%

CCN1CCN(CCNc2nccc(-c3c(-c4ccc(F)c(OC)c4)nc4sccn34)n2)S1(=O)=O
active: [3] -7.64%
inactive: [1] 84.1% | [2] 54.4% | [4] 50.8% | [5] 45% | [6] 79% | [7] 90.5% | [8] 99.1% | [9] 30.7% | [10] 20.7% | [11] 94.6% | [12] 73.1% | [13] 74% | [14] 93% | [15] 76.8% | [17] 41.4% | [18] 15.5% | [19] 40.3% | [20] 27.2%
